# Results filed as inconclusive are left out. Entries that show only a call come without a potency. Calls of active or inactive are those of the source. Unless noted, calls come from the whole dose curve; as a rule, active = well fitted curve in the direction sought with a large enough effect; inconclusive = small, poorly fitted or top-dose-only effect, or another doubt; inactive = no such curve, though single readings can be large; an effect the other way counts as inactive or inconclusive.
# Key:
# [1] = molecular target: Thyrotropin receptor (Homo sapiens) (UniProt P16473); assay: qHTS Assay for Antagonists of the Thyroid Stimulating Hormone Receptor (AID 488980); note: series mostly up to about 58 µM
# Sequence of Thyrotropin receptor (Homo sapiens) (P16473 whole entry, looked up): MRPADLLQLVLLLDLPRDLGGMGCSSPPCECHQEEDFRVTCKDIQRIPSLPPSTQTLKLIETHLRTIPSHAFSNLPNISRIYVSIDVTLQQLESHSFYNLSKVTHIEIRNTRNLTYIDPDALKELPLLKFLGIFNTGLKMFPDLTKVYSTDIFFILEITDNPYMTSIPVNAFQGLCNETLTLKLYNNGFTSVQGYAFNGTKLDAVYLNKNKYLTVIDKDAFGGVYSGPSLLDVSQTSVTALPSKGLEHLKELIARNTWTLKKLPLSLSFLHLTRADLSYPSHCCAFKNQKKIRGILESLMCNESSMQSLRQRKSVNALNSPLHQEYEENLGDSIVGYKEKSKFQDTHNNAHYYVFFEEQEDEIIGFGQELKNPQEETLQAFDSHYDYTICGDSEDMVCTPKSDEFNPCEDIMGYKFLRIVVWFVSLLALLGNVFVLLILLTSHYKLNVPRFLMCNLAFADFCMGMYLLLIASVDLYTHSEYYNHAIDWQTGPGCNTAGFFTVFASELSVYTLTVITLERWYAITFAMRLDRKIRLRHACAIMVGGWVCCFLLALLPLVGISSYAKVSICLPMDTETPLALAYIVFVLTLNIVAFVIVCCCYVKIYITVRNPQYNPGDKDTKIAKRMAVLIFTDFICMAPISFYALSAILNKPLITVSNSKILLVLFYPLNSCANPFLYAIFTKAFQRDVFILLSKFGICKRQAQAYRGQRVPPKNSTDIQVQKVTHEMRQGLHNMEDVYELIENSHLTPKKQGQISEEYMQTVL
# Method in brief: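 Cells expressing human TSHR (HEK293) are dispensed in HBSS/HEPES containing 70 uM RO 20-1724, compound is added, then TSH at EC80 (4 nM final). Antibody in lysis buffer follows, 30 minutes at room temperature before HTRF detection.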
# [2] = molecular target: D(1A) dopamine receptor (Homo sapiens) (UniProt P21728); assay: HTS Assay for Allosteric Agonists of the Human D1 Dopamine Receptor: Primary Screen for Agonists (AID 488981)
# Sequence of D(1A) dopamine receptor (Homo sapiens) (P21728 whole entry, looked up): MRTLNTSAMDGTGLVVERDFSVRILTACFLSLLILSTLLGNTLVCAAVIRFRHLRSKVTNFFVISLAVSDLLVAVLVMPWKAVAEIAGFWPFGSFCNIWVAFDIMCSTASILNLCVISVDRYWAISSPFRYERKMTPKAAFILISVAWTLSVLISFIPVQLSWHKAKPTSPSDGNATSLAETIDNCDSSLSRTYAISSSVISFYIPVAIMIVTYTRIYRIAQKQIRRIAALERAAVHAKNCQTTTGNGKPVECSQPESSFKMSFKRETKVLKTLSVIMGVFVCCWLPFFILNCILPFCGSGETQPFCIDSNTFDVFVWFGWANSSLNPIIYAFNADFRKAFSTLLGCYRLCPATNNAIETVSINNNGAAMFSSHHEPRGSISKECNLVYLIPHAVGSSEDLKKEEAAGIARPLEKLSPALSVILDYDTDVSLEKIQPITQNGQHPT
# Method in brief: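 Tetracycline-induced HEK293 T-REx cells force-coupled to calcium signalling were incubated overnight at 30 C and dye-loaded at room temperature. Calcium flux over 180 s after compound addition flagged agonists; a further 180 s read after EC20 dopamine flagged potentiators.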
# [3] = molecular target: D(1A) dopamine receptor (Homo sapiens) (UniProt P21728); assay: HTS Assay for Allosteric Agonists of the Human D1 Dopamine Receptor: Primary Screen for Antagonists (AID 488983);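 note: calcium flux response to an EC80 dopamine challenge measured with no-wash dye; nearly all actives have a fitted effect of over 65% in size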
# Method in brief: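 In this primary screen, compounds are applied to calcium-dye-loaded HEK293 T-REx cells with force-coupled D1 expression induced overnight at 30 C. An EC80 of dopamine follows the 180 s compound phase, and calcium is monitored for a further 180 s.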
# [4] = Validation screen for small molecules that induce genotoxicity in human embryonic kidney (HEK293T) cells expressing luciferase-tagged ELG1 (AID 493106); note: potency is the fitted concentration of half-maximal effect
# Method in brief: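 In this validation screen, increased ELG1-luciferase signal flags compounds causing genetic stress. HEK293T reporter cells are treated 16 hr (37 °C, 5% CO2), developed with ONE-Glo for 30 min at room temperature, and imaged on a CCD-based reader.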
# [5] = molecular target: ATPase family AAA domain-containing protein 5 (Homo sapiens) (UniProt Q96QE3); assay: Validation screen for small molecules that inhibit ELG1-dependent DNA repair in human embryonic kidney (HEK293T) cells expressing luciferase-tagged ELG1 (AID 493107);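 note: cells co-treated with the DNA-damaging agent 5-fluorouridine alongside compound; series mostly up to about 46 µM; inhibitors lower the ELG1-luciferase luminescence signal; nearly all actives have a fitted effect of over 70% in size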
# Method in brief: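 Compounds reducing 5-fluorouridine-driven ELG1-luciferase signal in HEK293T cells were scored; exposure lasted 16 hr at 37 °C with luminescence detected via ONE-Glo.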
# [6] = molecular target: Thyrotropin-releasing hormone receptor (Homo sapiens) (UniProt P34981); assay: qHTS for Small Molecule Agonists and Allosteric Enhancers of Human TRH Receptor: Validation Screen for Agonists (AID 493127;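 active = calcium activation more than 3 SD above the typical response in the agonist read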;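 note: intracellular calcium rise by fluo-8 fluorescence before TRH EC20 addition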); settings: TRH receptor agonist cell assay; at 2 µM; stronger effect = higher value
# Sequence of Thyrotropin-releasing hormone receptor (Homo sapiens) (P34981 whole entry, looked up): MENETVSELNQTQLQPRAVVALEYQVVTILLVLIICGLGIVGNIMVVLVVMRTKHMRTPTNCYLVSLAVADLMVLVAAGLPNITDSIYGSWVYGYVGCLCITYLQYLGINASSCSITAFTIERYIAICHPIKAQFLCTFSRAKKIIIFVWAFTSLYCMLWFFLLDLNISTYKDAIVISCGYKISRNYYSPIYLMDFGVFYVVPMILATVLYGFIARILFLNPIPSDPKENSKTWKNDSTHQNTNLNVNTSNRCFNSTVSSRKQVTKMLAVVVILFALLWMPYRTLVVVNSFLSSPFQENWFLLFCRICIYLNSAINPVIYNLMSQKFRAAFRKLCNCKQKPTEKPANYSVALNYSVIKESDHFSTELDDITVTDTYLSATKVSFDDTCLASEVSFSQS
# Method in brief: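 Kinetic fluorescence assay of agonist-induced calcium release: overnight-plated TRHR cells, room-temperature fluo-8 loading, baseline then compound addition with per-second reads.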
# [7] = Nrf2 qHTS screen for inhibitors: Validation (AID 493153; active = well fitted inhibition curve with a large enough effect in the main read-out, with a control signal flat, not every such curve was filed as active); settings: viability change: measured here: cytotoxicity max response
# Method in brief: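 In this counterscreened reporter format, each well gives two signals: CellTiter-Fluor fluorescence for cytotoxicity and ARE-luciferase luminescence for Nrf2 function. A549 ARE_Fluc cells in 5% FBS OPTI-MEM were exposed to compound titrations for 18-24 h.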
# [8] = qHTS for Inhibitors of Cell Surface uPA Generation: Validation Assay (AID 493164);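 note: RAW 264.7 macrophage cells exposed to compound for 18 h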
# Method in brief: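 Compounds are titrated over seven points (2.45 nM–38.3 uM final) onto pre-plated RAW 264.7 cells and incubated for 18 h. Retained intracellular ATP, measured with ATP-Lite, indicates blocked lethal factor entry.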
# [9] = molecular target: Galactokinase (Homo sapiens) (UniProt P51570); assay: qHTS Validation Assay for Inhibitors of Human Galactokinase (GALK) (AID 493189)
# Sequence of Galactokinase (Homo sapiens) (P51570 whole entry, looked up): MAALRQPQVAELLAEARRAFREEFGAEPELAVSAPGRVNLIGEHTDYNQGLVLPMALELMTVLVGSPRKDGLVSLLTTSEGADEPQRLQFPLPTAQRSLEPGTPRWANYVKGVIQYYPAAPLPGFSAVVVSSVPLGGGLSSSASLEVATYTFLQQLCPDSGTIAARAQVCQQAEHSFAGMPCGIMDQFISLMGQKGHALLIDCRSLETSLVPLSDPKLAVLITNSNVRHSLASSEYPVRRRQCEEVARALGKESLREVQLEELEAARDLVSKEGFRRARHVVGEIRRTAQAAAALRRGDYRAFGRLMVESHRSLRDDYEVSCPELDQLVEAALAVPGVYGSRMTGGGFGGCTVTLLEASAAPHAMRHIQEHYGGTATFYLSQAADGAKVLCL
# Method in brief: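 Compounds were pin-transferred into ATP buffer, then GALK-galactose mix was added (final 5 nM enzyme, 100 uM galactose, 35 uM ATP). After 1 h at room temperature, remaining ATP was measured luminescently.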
# [10] = molecular target: Phosphoglycerate kinase, glycosomal (Trypanosoma brucei brucei) (UniProt P07378); assay: qHTS Validation Assay to Find Inhibitors of Phosphoglycerate Kinase (AID 504547)
# Sequence of Phosphoglycerate kinase, glycosomal (Trypanosoma brucei brucei) (P07378 whole entry, looked up): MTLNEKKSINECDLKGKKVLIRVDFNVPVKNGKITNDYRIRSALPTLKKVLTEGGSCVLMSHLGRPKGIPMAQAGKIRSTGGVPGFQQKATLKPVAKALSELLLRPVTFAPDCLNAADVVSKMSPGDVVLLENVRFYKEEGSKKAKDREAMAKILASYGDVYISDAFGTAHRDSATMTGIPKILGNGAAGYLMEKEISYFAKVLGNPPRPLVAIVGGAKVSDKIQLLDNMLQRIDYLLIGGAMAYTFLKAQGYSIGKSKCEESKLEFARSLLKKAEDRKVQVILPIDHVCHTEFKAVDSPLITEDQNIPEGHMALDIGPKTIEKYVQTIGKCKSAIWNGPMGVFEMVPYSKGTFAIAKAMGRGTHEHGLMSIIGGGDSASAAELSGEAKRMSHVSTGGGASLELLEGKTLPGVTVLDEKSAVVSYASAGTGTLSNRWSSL
# Method in brief: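 In TEA buffer (100mM, pH 7.6) containing 5mM MgCl2 and 0.01% Tween-20, the GAPDH-coupled PGK reaction proceeded for 60 minutes at room temperature before a single luminescence reading using Kinase-Glo Plus.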
# [11] = molecular target: phosphoglycerate mutase (Leishmania major) (UniProt Q4Q090); assay: qHTS Validation Assay to Find Inhibitors of Phosphoglycerate Mutase (AID 504548); note: series mostly up to about 58 µM
# Method in brief: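 Lm PGAM 1.25nM final; 100 mM TEA pH 7.6, 5 mM MgCl2, 0.01% Tween-20; 45 min RT; Kinase-GloPlus, 10 min; end-point luminescence. Enzyme-free wells as negative controls.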
# [12] = molecular target: Ubiquitin carboxyl-terminal hydrolase 1 (Homo sapiens) (UniProt O94782); assay: Inhibitors of USP1/UAF1: Pilot qHTS (AID 504865);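 note: rhodamine fluorescence freed from ubiquitin-rhodamine substrate followed over time; top concentration of the series differs between compounds; nearly all actives have a fitted effect of over 35% in size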
# Sequence of Ubiquitin carboxyl-terminal hydrolase 1 (Homo sapiens) (O94782 whole entry, looked up): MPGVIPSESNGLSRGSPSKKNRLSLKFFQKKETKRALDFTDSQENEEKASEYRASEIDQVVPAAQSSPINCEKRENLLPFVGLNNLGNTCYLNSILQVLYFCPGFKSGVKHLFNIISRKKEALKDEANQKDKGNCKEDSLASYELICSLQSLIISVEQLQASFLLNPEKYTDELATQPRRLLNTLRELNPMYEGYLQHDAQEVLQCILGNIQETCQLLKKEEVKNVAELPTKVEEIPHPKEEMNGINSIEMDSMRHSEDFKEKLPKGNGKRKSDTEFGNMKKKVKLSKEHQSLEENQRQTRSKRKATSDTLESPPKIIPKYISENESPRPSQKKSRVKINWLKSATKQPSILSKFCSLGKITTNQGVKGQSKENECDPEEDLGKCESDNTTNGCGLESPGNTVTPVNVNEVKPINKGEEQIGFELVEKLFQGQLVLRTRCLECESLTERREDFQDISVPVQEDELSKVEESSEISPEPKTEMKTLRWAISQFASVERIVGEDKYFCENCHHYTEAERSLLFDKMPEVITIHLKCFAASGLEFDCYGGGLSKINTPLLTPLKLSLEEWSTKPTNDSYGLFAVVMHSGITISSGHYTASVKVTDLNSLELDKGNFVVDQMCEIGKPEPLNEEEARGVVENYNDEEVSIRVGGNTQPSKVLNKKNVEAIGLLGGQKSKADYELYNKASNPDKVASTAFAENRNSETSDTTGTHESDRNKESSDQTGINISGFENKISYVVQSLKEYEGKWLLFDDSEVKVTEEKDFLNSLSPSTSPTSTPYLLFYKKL
# Method in brief: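 Kinetic fluorescence assay: 1nM USP1/UAF1, 15 min compound preincubation, then 150nM Ub-Rho; 480/540 nm.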
# [13] = molecular target: Voltage-gated inwardly rectifying potassium channel KCNH2 (Homo sapiens) (UniProt Q12809); assay: qHTS Assay for Small Molecule Inhibitors of the Human hERG Channel Activity (AID 588834);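 note: U2OS cells transduced with hERG by BacMam; top concentration of the series differs between compounds; lower thallium flux fluorescence means stronger hERG block; nearly all actives have a fitted effect of over 50% in size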
# Method in brief: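 Cells were infected with hERG-BacMam virus for 4 hrs at room temperature, grown overnight, then seeded at 2000/well. After dye loading and roughly 10 min compound treatment, thallium influx was triggered and fluorescence recorded.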
# [14] = molecular target: Glutaminase kidney isoform, mitochondrial (Homo sapiens) (UniProt O94925); assay: qHTS for Inhibitors of Glutaminase (GLS): LOPAC Validation (AID 624146); note: potency is the fitted concentration of half-maximal effect; nearly all actives have a fitted effect of over 60% in size
# Sequence of Glutaminase kidney isoform, mitochondrial (Homo sapiens) (O94925 whole entry, looked up, canonical isoform): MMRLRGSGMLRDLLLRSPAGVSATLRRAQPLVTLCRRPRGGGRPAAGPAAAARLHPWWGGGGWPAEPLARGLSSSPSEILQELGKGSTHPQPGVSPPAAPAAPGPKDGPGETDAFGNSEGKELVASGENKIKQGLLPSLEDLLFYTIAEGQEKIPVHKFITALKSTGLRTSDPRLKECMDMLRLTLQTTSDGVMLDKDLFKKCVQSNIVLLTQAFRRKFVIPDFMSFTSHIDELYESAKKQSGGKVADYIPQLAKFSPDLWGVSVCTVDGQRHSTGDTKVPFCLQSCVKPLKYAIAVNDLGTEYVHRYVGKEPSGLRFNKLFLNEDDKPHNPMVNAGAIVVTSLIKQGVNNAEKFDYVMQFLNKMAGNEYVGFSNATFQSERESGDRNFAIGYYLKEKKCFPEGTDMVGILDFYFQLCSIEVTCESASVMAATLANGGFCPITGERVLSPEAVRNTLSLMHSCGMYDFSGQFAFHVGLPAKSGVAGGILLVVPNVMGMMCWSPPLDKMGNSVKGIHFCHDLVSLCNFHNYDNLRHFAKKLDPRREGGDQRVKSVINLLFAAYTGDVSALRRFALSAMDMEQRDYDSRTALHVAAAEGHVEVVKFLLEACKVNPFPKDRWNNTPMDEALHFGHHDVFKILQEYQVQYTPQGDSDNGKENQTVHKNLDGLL
# Method in brief: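 Two-point fluorescence kinetic (t0, 30 min RT) for hKGA; glutamate detected via glutamate oxidase–HRP–Amplex Red. Substrate: 1 mM L-glutamine solution; buffer 45 mM KH2PO4, pH 8.2.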
# [15] = qHTS of Trypanosoma Brucei Inhibitors: LOPAC Validation (AID 624147)
# Method in brief: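 Enzyme and substrate buffer are dispensed first and compound is pin-transferred. ADP at 130 uM final then starts the reaction, which runs 45 min at room temperature. Detection reagent is added for 10 min before luminescence is imaged.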
# [16] = molecular target: Glucagon-like peptide 1 receptor (Homo sapiens) (UniProt P43220); assay: qHTS of GLP-1 Receptor Agonists: LOPAC Validation (AID 624148);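 note: higher luminescence signal means agonism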
# Sequence of Glucagon-like peptide 1 receptor (Homo sapiens) (P43220 whole entry, looked up): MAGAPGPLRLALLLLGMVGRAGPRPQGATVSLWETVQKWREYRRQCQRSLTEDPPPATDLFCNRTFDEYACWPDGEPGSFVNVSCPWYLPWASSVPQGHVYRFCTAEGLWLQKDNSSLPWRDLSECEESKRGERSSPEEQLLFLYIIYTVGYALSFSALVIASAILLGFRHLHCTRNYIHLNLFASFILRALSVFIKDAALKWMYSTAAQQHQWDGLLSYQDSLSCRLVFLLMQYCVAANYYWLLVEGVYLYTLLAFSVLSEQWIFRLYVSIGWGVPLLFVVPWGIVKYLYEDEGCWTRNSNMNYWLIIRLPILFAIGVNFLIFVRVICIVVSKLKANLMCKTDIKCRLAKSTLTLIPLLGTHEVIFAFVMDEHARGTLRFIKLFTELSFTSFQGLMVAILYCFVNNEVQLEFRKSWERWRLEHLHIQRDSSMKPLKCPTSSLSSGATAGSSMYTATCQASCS
# Method in brief: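 HEK293 cells stably co-expressing a cAMP-responsive luciferase reporter and a hypersensitive GLP-1R were plated 12 h at 37 °C and exposed to compounds for 4-6 hr at 37 °C, 5% CO2. Luminescence was read 12 min after adding detection reagent.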
# [17] = qHTS of Nrf2 Activators: LOPAC Validation (AID 624149)
# Method in brief: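 Following overnight seeding in 5% FBS OPTI-MEM, AREc32_Fluc cells receive compounds for a 24 hr incubation at 37 deg C with 5% CO2. Steady-Glo is added, and after 30 min at RT luminescence is recorded.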
# [18] = HTS Assay for Allosteric Antagonists of the Human D2 Dopamine Receptor: Hit Validation in HTRF (AID 624455);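 note: stable D1 dopamine receptor cell line scored for blocking the D1 response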
# Method in brief: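 Validation of hits used D1 receptor stably expressed in cells with HTRF detection of response inhibition; origin screen measured calcium flux following EC80 dopamine in a force-coupled, inducible Hek293 Trex D2 cell line.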
# [19] = molecular target: Arylsulfatase A (Homo sapiens) (UniProt P15289); assay: qHTS screen for enhancers of Arylsulfatase A (ASA1): LOPAC Validation Assay (AID 720538)
# Sequence of Arylsulfatase A (Homo sapiens) (P15289 whole entry, looked up): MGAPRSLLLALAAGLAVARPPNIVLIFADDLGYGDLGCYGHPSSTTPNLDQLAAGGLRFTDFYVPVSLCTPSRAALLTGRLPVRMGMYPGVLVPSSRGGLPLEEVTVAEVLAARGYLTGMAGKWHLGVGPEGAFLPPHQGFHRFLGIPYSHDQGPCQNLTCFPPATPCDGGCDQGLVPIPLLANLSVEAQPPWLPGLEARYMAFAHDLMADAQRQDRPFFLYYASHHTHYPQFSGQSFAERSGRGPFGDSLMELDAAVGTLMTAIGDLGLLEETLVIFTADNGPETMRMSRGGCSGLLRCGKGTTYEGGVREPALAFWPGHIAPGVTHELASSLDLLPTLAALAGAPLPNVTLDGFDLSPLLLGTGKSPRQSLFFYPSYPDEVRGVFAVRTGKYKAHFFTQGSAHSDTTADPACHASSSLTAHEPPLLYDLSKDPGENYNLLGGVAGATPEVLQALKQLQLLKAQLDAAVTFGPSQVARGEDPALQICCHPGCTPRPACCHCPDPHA
# Method in brief: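 First, ASA-I179S fibroblasts from an MLD patient adhered for 6 hrs. Next, compounds were added for 48h. Then pNCS substrate (0.5mM final) with lysis buffer reacted 14h at room temperature before NaOH stop and fluorescence measurement.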
compound,measurement,setting,value
S=C(Nc1ccccc1)Nc1nccs1,outcome,[1],inactive
same,outcome,[2],inactive
same,outcome,[3],inactive
same,Potency,[4],20.6 µM (active)
same,Potency,[5],inactive
same,activation,[6],1.31% (inactive)
same,outcome,[7],inactive
same,viability change,[7],-0.228%
same,outcome,[8],inactive
same,outcome,[9],inactive
same,Potency,[10],inactive
same,outcome,[11],inactive
same,Potency,[12],inactive
same,Potency,[13],inactive
same,Potency,[14],11.2 µM (active)
same,outcome,[15],inactive
same,outcome,[16],inactive
same,outcome,[17],inactive
same,outcome,[18],inactive
same,Potency,[19],inactive

# From PubChem BioAssay (NCATS)
